# Results as given in PubChem BioAssay (EPA / NIEHS).
# Several values for one entry are separate records, joined by “and”; a condition that tells them apart may be missing. Equal entries are not always repeated. Some compounds were tested as several samples or in several runs, with calls that do not always agree. Activity calls are given as the source filed them. The calls were made as follows: active = hit-call score of the fitted dose curve at least 0.9, where 1 is the maximum; inactive = score below 0.9.
# Key:
# [1] = APR_HepG2_MitoMembPot_72hr: Apredica 72-hour HepG2 Assay for Mitochondrial Membrane Potential (AID 2282917); settings: imaging, actives raise or lower the signal
# Method in brief: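 HepG2 cells exposed 72 h to compounds at 0.39–200 uM (0.5% v/v DMSO, duplicates); MitoTracker Red CMXRos 250 nM loaded 30 min before 3.7% formaldehyde fixation, imaged by HCS fluorescence. Bidirectional fit versus DMSO.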
# [2] = APR_HepG2_P-H2AX_24hr: Apredica 24-hour HepG2 Assay for H2AX Phosphorylation (AID 2282920); settings: high-content imaging, actives raise or lower the signal
# Method in brief: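 HepG2, 24 hr, cpd 0.39–200 uM (10 conc, duplicate), DMSO 0.5% v/v final. Fix 3.7% formaldehyde, Triton X-100 permeabilize, anti-phospho-H2A.x 1:200 + Hoechst 2 ug/mL. Imaged, bidirectional fit vs DMSO.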
# [3] = APR_HepG2_StressKinase_24hr: Apredica 24-hour HepG2 Assay for Stress Kinase (AID 2282922); settings: HepG2 stress kinase (phospho-c-Jun) imaging, actives raise or lower the signal
# Method in brief: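 HepG2 cells exposed 24 hr to compound at 0.39–200 uM (10 concentrations, duplicate), 0.5% v/v DMSO final. Fixed in 3.7% formaldehyde, permeabilized with Triton X-100, immunolabeled for phospho-c-Jun with Hoechst 33342; HCS fluorescence imaging, bidirectional fit versus DMSO.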
# [4] = APR_HepG2_MitoMass_72hr: Apredica 72-hour HepG2 Assay for Mitochondrial Mass (AID 2282924); settings: high-content imaging, actives raise or lower the signal;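 also: MitoTracker Red CMXRos stain intensity per cell imaged as mitochondrial mass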
# Method in brief: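 HepG2 cells were exposed for 72 hr to compounds at 0.39–200 uM (ten concentrations, duplicate, 0.5% v/v DMSO final). Live cells were stained with 250 nM MitoTracker Red CMXRos for 30 min, then fixed in 3.7% formaldehyde and imaged by HCS fluorescence.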
# [5] = ATG_CRE_CIS: Attagene CIS-FACTORIAL HepG2 Assay for human cAMP Responsive Element (CRE) binding protein 3 (AID 2282926); settings: HepG2 CRE cis-reporter, Attagene multiplexed mRNA; actives raise or lower the signal
# Method in brief: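 Human liver HepG2, transient MRTU transfection, 24 h compound exposure. Total RNA → oligo(dT) RT → PCR → 6-FAM primer extension → HpaI cut → CE. Activity called both directions vs DMSO.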
# [6] = molecular target: CCAAT/enhancer-binding protein beta (Homo sapiens) (UniProt P17676); experiment: ATG_C_EBP_CIS: Attagene CIS-FACTORIAL HepG2 Assay for human CCAAT/Enhancer Binding Protein (C/EBP) beta (AID 2282927); settings: HepG2 Attagene cis-factorial transcription factor reporter; actives raise or lower the signal
# Chain of CCAAT/enhancer-binding protein beta (Homo sapiens) (P17676 whole entry, looked up, the tested form may be a part): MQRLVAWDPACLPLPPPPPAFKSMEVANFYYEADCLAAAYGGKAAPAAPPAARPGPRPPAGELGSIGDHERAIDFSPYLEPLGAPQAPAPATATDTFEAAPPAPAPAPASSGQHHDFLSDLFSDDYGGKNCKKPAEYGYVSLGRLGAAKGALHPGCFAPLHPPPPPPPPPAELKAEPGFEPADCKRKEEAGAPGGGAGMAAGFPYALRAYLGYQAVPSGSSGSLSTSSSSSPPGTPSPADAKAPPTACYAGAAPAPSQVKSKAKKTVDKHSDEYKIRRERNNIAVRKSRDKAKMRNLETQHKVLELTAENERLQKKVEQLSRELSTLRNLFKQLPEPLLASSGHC
# Method in brief: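 Chemical-treated HepG2 cells (24 h) bearing cis-regulated reporter constructs were processed for total RNA, then reverse transcription, PCR amplification, fluorescent primer extension and fragment analysis; gain- and loss-of-signal were fitted against DMSO.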
# [7] = ATG_CMV_CIS: Attagene CIS-FACTORIAL HepG2 Assay for human CMV (Internal Marker) (AID 2282928); settings: HepG2 CMV promoter reporter, transcription factor profiling; actives raise or lower the signal;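 also: endpoint acts as a background internal control marker rather than a target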
# Method in brief: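 Cell system: HepG2, transiently transfected multiple reporter units under cis promoters. Exposure: 24 h. Detection: RT-PCR, FAM labeling, HpaI digestion, capillary electrophoresis. Analysis: bidirectional, DMSO baseline.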
# [8] = APR_HepG2_p53Act_72hr: Apredica 72-hour HepG2 Assay for p53 Activation (AID 2282923); settings: high-content imaging, actives raise or lower the signal;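 also: average cellular p53 protein immunofluorescence intensity in HepG2 cells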
# Method: APR_HepG2_72hr is a cell-based, multiplexed-readout assay that uses HepG2, a human liver cell line, with measurements taken at 72 hours after chemical dosing in a 384-well plate.APR_HepG2_p53Act_72hr is one of 10 assay component(s) measured or calculated from the APR_HepG2_72hr assay. It is designed to make measurements of dna content, a form of viability reporter, as detected with fluorescence intensity signals by HCS Fluorescent Imaging technology.Data from the assay component APR_HepG2_p53Act_72hr was analyzed into 1 assay endpoint. This assay endpoint, APR_HepG2_p53Act_72hr, was analyzed with bidirectional fitting relative to DMSO as the negative control and baseline of activity. Using a type of viability reporter, measures of protein for gain or loss-of-signal activity can be used to understand the signaling at the pathway-level as they relate to the gene TP53. Furthermore, this assay endpoint can be referred to as a primary readout, because this assay has produced multiple assay endpoints where this one serves a signaling function. To generalize the intended target to other relatable targets, this assay endpoint is annotated to the dna binding intended target family, where the subfamily is tumor suppressor.
# Cells were treated with dimethyl sulfoxide (DMSO) as a solvent control at a final concentration of 0.5% v/v or with compounds in DMSO with a resulting final DMSO concentration of 0.5% v/v. Compound treatment was done at concentrations of 0.39, 0.78, 1.56, 3.12, 6.24, 12.5, 25, 50, 100, and 200 uM in duplicate on each plate. Cells were treated with compounds for 1, 24, or 72 hr. Carbonyl […] m-chloro-phenylhydrazone (CCCP) and taxol were used as positive controls for mitochondrial function and cytoskeletal stability, respectively; DMSO served as the negative control for this experiment. Cells were fixed by the direct addition of 50 uL formaldehyde in Hank's Balanced Salt Solution (HBSS) to a final concentration of 3.7%. After incubation in the fixation medium for 30 min at room temperature (293-298 K), cells were rinsed twice with HBSS and treated with cell permeabilization buffer (16 uL of 0.5% Triton X-100) for 10 min at room temperature (293-298 K) before labeling. For mitochondrial membrane potential and mitochondrial measurements, pre-fixed cells were incubated with 50 uL of MitoTracker Red CMXRos (Invitrogen) at a concentration of 250 nM for 30 min before fixation. In the remaining cases, post-fixed cells were labeled by incubation with a multiplexed mixture of primary antibodies in HBSS for 60 min at room temperature (293-298 K) to detect immunoreactivity of c-Jun (1:500), phospho-histone H3 (1:100), phospho-histone H2A.x (1:200), p53 (1:400), alpha-tubulin (1:200) and Hoechst 33342 (2 ug/mL). […]
smiles,measurement,setting,value
CN(C)CCOC(c1ccccc1)c1ccccc1,outcome,[1],inactive
same,outcome,[2],inactive
same,outcome,[3],inactive
same,outcome,[4],inactive
same,outcome,[5],inactive
same,outcome,[6],inactive
same,outcome,[7],inactive
C/C=C/C(=O)C1=C(C)CCCC1(C)C,AC50,[5],34.4 µM (active)
same,outcome,[6],inactive
same,AC50,[7],174 µM (active)
CC(C)(C)c1ccc(O)c(O)c1,AC50,[5],47.8 µM (active) and 181 µM (active)
same,outcome,[5],inactive
same,outcome,[6],inactive
same,AC50,[7],64.9 µM (active) [middle of 4 runs]
same,outcome,[7],inactive
COc1ccccc1NC(=O)c1cc2ccccc2cc1O,AC50,[5],31.6 µM (active)
same,outcome,[6],inactive
same,AC50,[7],100 µM (active)
CCCCc1oc2ccccc2c1C(=O)c1cc(I)c(OCCN(CC)CC)c(I)c1,outcome,[1],inactive
same,AC50,[2],51.7 µM (active)
same,AC50,[3],58.2 µM (active)
same,AC50,[8],75.5 µM (active)
same,AC50,[4],52.6 µM (active)
same,AC50,[5],20.9 µM (active)
same,AC50,[6],95 µM (active)
same,AC50,[7],20 µM (active)
CC(=O)Nc1ccc(O)cc1,outcome,[1],inactive
same,outcome,[2],inactive
same,outcome,[3],inactive
same,outcome,[4],inactive
same,outcome,[5],inactive
same,outcome,[6],inactive
same,outcome,[7],inactive
O=C(F)C(F)(F)C(F)(F)C(F)(F)C(=O)F,outcome,[5],inactive
same,outcome,[6],inactive
same,outcome,[7],inactive
COc1cc(OC)nc(NC(=O)NS(=O)(=O)Nc2ccccc2C(=O)N(C)C)n1,outcome,[5],inactive
same,outcome,[6],inactive
same,outcome,[7],inactive
O=CC(F)(F)C(F)(F)C(F)(F)F,outcome,[5],inactive
same,outcome,[6],inactive
same,outcome,[7],inactive
O=C(O)C(F)(F)OC(F)(F)C(F)(F)OC(F)(F)C(F)(F)OC(F)(F)C(F)(F)C(F)(F)C(F)(F)F,AC50,[5],37.7 µM (active) and 27.1 µM (active)
same,outcome,[6],inactive
same,outcome,[7],inactive
O=C1C=CC(=O)N1c1cccc(N2C(=O)C=CC2=O)c1,outcome,[5],inactive
same,outcome,[6],inactive
same,outcome,[7],inactive
FC(F)(F)C1(F)C(F)(F)C(F)(F)C(F)(F)C(F)(C(F)(F)F)C1(F)F (stereo unspecified),outcome,[5],inactive
same,outcome,[6],inactive
same,outcome,[7],inactive
CCO[Si](C)(C)OCC,outcome,[5],inactive
same,outcome,[6],inactive
same,outcome,[7],inactive
Cc1ccc(C)c(S(=O)(=O)O)c1,outcome,[5],inactive
same,outcome,[6],inactive
same,outcome,[7],inactive
Nc1ccn([C@@H]2O[C@H](CO)[C@@H](O)C2O)c(=O)n1 (stereo partly specified),outcome,[5],inactive
same,outcome,[6],inactive
same,outcome,[7],inactive
CCCCCCCCCCCCOC(=O)c1cc(O)c(O)c(O)c1,outcome,[5],inactive
same,outcome,[6],inactive
same,outcome,[7],inactive
CC1COCc2cc3c(cc21)C(C)(C)C(C)C3(C)C (stereo unspecified),outcome,[5],inactive
same,outcome,[6],inactive
same,outcome,[7],inactive
CCC1CO1 (stereo unspecified),outcome,[5],inactive
same,outcome,[6],inactive
same,outcome,[7],inactive
CC(O)COc1ccccc1 (stereo unspecified),outcome,[5],inactive
same,outcome,[6],inactive
same,outcome,[7],inactive
CCOC(=O)c1nc(C(Cl)(Cl)Cl)n(-c2ccc(Cl)cc2Cl)n1,outcome,[5],inactive
same,outcome,[6],inactive
same,AC50,[7],29.6 µM (active)
C=COC(=O)C(C)(C)CCCCCC,outcome,[5],inactive
same,outcome,[6],inactive
same,AC50,[7],159 µM (active)
CCC(=O)O,outcome,[5],inactive
same,outcome,[6],inactive
same,outcome,[7],inactive
